In all, about 2,300 compounds went through this assay and about 1,400 (61%) were called active. Roughly 29% stayed inconclusive and do not appear here. So high a share suggests a set chosen from earlier hits. The list shows a part of the results. Values without a mark were called inactive. The call rests on the fitted dose curve; in most records, active means well fitted inhibition curve with a large enough effect; inconclusive means small, poorly fitted or top-dose-only effect, or effect the other way; inactive means no such curve, though single readings can be large or run the other way.
On the % scale 0 is the no-effect control and ±100 the full control effect; potency means the concentration at half of the fitted maximal effect.

The assay can be described thus: Confirmation screen for delayed death inhibitors of the malarial parasite plastid, 96 hour incubation. Further: nearly all actives have a fitted effect of over 60% in size. The note with it: P. falciparum luciferase growth in erythrocytes; series mostly up to 28.7 µM; activity change, negative = inhibition: at the top concentration. An excerpt: The goal of this screen is to discover new antimalarial compounds that act by inhibiting the development of the apicoplast in the malarial parasite Plasmodium falciparum. The biochemical processes that make this organelle essential for erythrocytic stage parasites are not well understood. However, antibiotics, such as azithromycin and tetracycline, which target the apicoplast translational machinery, have a potent antimalarial effect. […] We have developed a cell-based assay that measures parasite growth based on the expression of an integrated copy of a firefly luciferase reporter. To detect small molecules that cause this "delayed death phenotype, erythrocytes infected with the luciferase-expressing parasites were incubated with compounds for either one or two generations, corresponding to 48 and 96 hours, respectively. Compounds that inhibit parasite growth in the second generation, but not the first, should be enriched in antimalarials that target the apicoplast. Growth inhibition is detected by a decrease in luciferase activity. MLPCN Grant: R21 NS059500 Assay Provider: David Fidock and Eric Ekland, Columbia University Keywords: NIH Roadmap, MLPCN, MLI, MLSMR, qHTS, NCGC, qHTS, malaria, luciferase, viability
Four microliters of culture medium (RPMI 1640 with 0.5% w/v Albumax (GIBCO), 24 mM sodium bicarbonate and 10 ug/mL gentamycin) were dispensed by a Multi-drop Combi into white solid 1536-well plates (Grenier) and 23 nL compound was added by a pin tool. Four microliters of infected erythrocytes (2% hematocrit, 0.1% parasitemia final concentration) in culture medium were dispensed and the plates incubated for 96 hours at 37 C in 5% CO2. Two microliters of luciferase detection reagent was added and luminescence was detected by a ViewLux (PerkinElmer) reader
On to `CCN(CC)c1ccc(-c2sc(Nc3ccccc3)n[n+]2-c2ccc(F)cc2)cc1`, for which the Potency was 12.6 µM (active).
The same measure, in the same setting: the figure for `Cc1ccc(-n2ncc3c2CC(C)(C)CC3NC(=O)c2c(C)noc2C)cc1` (stereo unspecified) is 12.6 µM (active); for `CC(=O)N1/C(=C/c2ccc(N(C)C)cc2)C(=O)c2ccccc21` it is 0.282 µM (active).
Still for that read-out and setting: the same measure for `COc1ccc(-c2cc(C(=O)Nc3cc(C)n(Cc4ccc(Cl)cc4)n3)no2)cc1OC`: 0.316 µM (active); for `Cc1c(OC(C)C(=O)NCC2CCC(C(=O)O)CC2)ccc2c1oc(=O)c1ccccc12` (stereo unspecified): 12.6 µM (active).
With `COc1ccc(-n2c(=O)/c(=C\c3cccs3)s/c2=C(/C#N)C(=O)N2CCN(C)CC2)cc1`, the “activity change, negative = inhibition” value was -6.92%.
Consider `O=C(Nc1ccsc1C(=O)O)c1cccc(C(F)(F)F)c1`, for which the “activity change, negative = inhibition” value was 0.077%.
For the compound `Cc1ccc(S(=O)(=O)N2CCN(C(=O)c3ccc(Br)o3)CC2)c(C)c1`, the Potency was 6.31 µM (active).
As to `Cc1ccccc1-n1nc2c(c1NC(=O)C1CCCC1)CS(=O)(=O)C2`, the “activity change, negative = inhibition” value was -10.9%.
On to `O=C(CSc1nc2nn(-c3ccccc3)c(=O)c-2c2n1CCCCC2)c1ccc(O)c(O)c1`, for which the Potency is 11.2 µM (active).
Regarding `CCC(C)NC(=O)c1cc(Cl)c(NC(=O)C2=C(C)OCCS2)cc1OC` (stereo unspecified), the Potency was 10 µM (active).
The same measure, in the same setting: the same measure for `CC(=O)c1cccc(NC(=O)CSc2ccc(-c3sc(C)nc3C)nn2)c1`: 12.6 µM (active).
Same read-out and setting: the figure for `CCCCN(C)CCNC(=O)c1cc2c(=O)[nH]c3ccccc3c2n1C` is 12.6 µM (active).
On to `O=S(=O)(c1ccc(F)cc1)N1CCc2ccccc2C1`, for which the Potency is 12.6 µM (active).
For `CC1CCN(c2ccc3nnc(CCC(=O)N4CCN(c5ccccc5F)CC4)n3n2)CC1`, the Potency was 10 µM (active).
As for `C/C(=N\NC(=O)c1ccc(Cl)c(Cl)c1)c1ccc(Br)s1`, the Potency was 2 µM (active).
Still for that read-out and setting: the same measure for `Cc1ccccc1C1c2[nH]c3ccccc3c2CCN1Cc1cccn1-c1ncccn1` (stereo unspecified): 14.1 µM (active); for `CCc1c(C(=O)NCCc2cccc(C)c2)[nH]c(C)c1C(C)=O`: 12.6 µM (active).
On the same count and under the same terms, the figure for `CCCCN1/C(=C/c2cccc[n+]2C)Sc2cc(NC(C)=O)ccc21` is 1.58 µM (active); for `O=C(/C=C/c1ccccc1)/C=C/c1ccccc1` it is 2.51 µM (active); for `O=C(CCl)Nc1cccc(S(=O)(=O)NC2=NCCC2)c1` it is 0.794 µM (active).
Consider `CC(C)C[C@H](NC(=O)c1[nH]cnc1C(=O)N[C@@H](C)C(=O)OC(C)(C)C)C(=O)OC(C)(C)C`, for which the Potency was 10 µM (active).
Still for that read-out and setting: the same measure for `CC(=O)Nc1sc(C)c(C)c1C(=O)OCC(=O)N(CC(C)C)C1CCS(=O)(=O)C1` (stereo unspecified): 12.6 µM (active).
For the compound `CN1CCN(C(=O)c2cc(COc3c(F)cccc3F)on2)CC1c1ccccc1` (stereo unspecified), the “activity change, negative = inhibition” value was -16%.
With `C=C1CCC2[C@](C)(CO)[C@H](O)CC[C@@]2(C)[C@@H]1C/C=C1\C(=O)OC[C@H]1O` (stereo partly specified), the Potency is 11.2 µM (active).
The same measure, in the same setting: the figure for `Cc1cccc(C(=O)Nc2ccccc2SCC2CSc3nc4ccccc4c(=O)n32)c1` (stereo unspecified) is 3.98 µM (active).
The same measure, in the same setting: the figure for `Cc1cc(C)n(Cc2ccc(C(=O)N/N=C/c3ccc(-c4ccc([N+](=O)[O-])cc4)o3)o2)n1` is 5.01 µM (active); for `Cn1nnnc1Sc1ncnc2scc(-c3cccc(F)c3)c12` it is 6.31 µM (active); for `c1csc(CNc2ncnc3nc[nH]c23)c1` it is 15.8 µM (active).
Consider `COc1cccc(C(=O)NNc2c3ccccc3nc3ccccc23)c1`, for which the Potency is 15.8 µM (active).
Same read-out and setting: the figure for `COc1ccc(-c2nc3c(c(=O)c4ccccc4n3C)c(=O)n2Cc2ccccc2)cc1` is 7.08 µM (active).
Still for that read-out and setting: the figure for `O=C(/C=C/c1c(F)cccc1Cl)c1ccc(O)cc1` is 12.6 µM (active).
In the case of `CN1CC2=Cc3ccccc3OC23Oc2ccccc2C=C3C1`, the Potency is 3.16 µM (active).
As for `O=C(CCl)Nc1cccc(Oc2cnccn2)c1`, the Potency was 3.55 µM (active).
Still for that read-out and setting: the same measure for `CCOc1ccc2c(c1)sc(N)[n+]2Cc1cc(C)cc2cccnc12`: 3.98 µM (active).
Still for that read-out and setting: the same measure for `CC(=O)Nc1cccc(Oc2ncnc3scc(-c4ccc(C(C)C)cc4)c23)c1`: 6.31 µM (active).
Turning to `C(=N\N(c1ccccc1)c1ccccc1)/c1ccccn1`, the “activity change, negative = inhibition” value is -39.2%.
Turning to `CCCC(=O)N=C1SC2CS(=O)(=O)CC2N1c1ccc(CC)cc1` (stereo unspecified), the Potency was 14.1 µM (active).
Still for that read-out and setting: the figure for `O=C(CCl)N1CCN(CC(=O)N2CCCC2)CC1` is 14.1 µM (active); for `CC(C)N1C/C(=C/c2ccsc2)C(=O)/C(=C/c2ccsc2)C1` it is 5.62 µM (active).
On the same count and under the same terms, the same measure for `Cc1cc(F)ccc1S(=O)(=O)Nc1ccccc1C(=O)Nc1ccccc1-c1nc2ccccc2[nH]1`: 4.47 µM (active); for `CCOC(=O)C[n+]1c(C)ccc2c1CCC2`: 12.6 µM (active); for `CC(C)C(=O)N1CCN(c2ccc(NC(=O)c3ccc([N+](=O)[O-])o3)cc2)CC1`: 4.47 µM (active).
Still for that read-out and setting: the figure for `CC(=O)/C(C#N)=C1\NC(=O)C(Cc2ccc(C)c(C)c2)S1` (stereo unspecified) is 11.2 µM (active); for `Cc1c(CCO)sc[n+]1CC(=O)OCCC12CC3CC(CC(C3)C1)C2` it is 3.16 µM (active); for `Cc1ccc(C(=O)NNc2c3ccccc3nc3ccccc23)cc1` it is 10 µM (active).

The values are drawn from PubChem BioAssay AID504848 (National Center for Advancing Translational Sciences (NCATS), 2011).
